Inhibition data for three compounds are collected here from ChEMBL document CHEMBL1961873, “Compounds: GSK PKIS; Assays: Nanosyn kinase panel” (2012).

Molecules are shown by their SMILES.

In experiment [1] the target is 5'-AMP-activated protein kinase catalytic subunit alpha-2 (Homo sapiens) (UniProt P54646). The settings on record: at 1 µM.
The target in experiment [2] is T1, NUAK family SNF1-like kinase 1 (Homo sapiens) (UniProt O60285).
T1 sequence (whole entry): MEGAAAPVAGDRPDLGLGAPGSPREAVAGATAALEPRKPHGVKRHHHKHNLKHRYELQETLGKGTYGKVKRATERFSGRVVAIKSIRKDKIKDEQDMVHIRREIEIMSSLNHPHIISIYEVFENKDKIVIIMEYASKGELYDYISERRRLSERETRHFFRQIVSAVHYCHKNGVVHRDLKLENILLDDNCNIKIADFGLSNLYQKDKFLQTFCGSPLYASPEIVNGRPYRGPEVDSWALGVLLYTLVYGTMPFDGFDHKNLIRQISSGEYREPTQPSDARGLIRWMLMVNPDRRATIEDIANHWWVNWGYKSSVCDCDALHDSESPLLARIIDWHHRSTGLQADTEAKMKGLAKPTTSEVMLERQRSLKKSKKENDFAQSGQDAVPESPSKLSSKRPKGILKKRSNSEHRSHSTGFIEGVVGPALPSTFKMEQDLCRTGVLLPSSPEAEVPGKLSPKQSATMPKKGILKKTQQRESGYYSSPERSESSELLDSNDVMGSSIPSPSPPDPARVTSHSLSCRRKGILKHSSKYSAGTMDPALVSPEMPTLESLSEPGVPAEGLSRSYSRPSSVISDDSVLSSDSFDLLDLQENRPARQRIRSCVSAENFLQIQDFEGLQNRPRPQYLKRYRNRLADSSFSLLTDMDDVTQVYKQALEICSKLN
The settings on record: at 0.1 µM.

The target of experiment [3] is T1, NUAK family SNF1-like kinase 1 (Homo sapiens). The settings on record: at 1 µM.
In experiment [4] the target is T2, Serine/threonine-protein kinase BRSK1 (Homo sapiens) (UniProt Q8TDC3).
T2 sequence (whole entry): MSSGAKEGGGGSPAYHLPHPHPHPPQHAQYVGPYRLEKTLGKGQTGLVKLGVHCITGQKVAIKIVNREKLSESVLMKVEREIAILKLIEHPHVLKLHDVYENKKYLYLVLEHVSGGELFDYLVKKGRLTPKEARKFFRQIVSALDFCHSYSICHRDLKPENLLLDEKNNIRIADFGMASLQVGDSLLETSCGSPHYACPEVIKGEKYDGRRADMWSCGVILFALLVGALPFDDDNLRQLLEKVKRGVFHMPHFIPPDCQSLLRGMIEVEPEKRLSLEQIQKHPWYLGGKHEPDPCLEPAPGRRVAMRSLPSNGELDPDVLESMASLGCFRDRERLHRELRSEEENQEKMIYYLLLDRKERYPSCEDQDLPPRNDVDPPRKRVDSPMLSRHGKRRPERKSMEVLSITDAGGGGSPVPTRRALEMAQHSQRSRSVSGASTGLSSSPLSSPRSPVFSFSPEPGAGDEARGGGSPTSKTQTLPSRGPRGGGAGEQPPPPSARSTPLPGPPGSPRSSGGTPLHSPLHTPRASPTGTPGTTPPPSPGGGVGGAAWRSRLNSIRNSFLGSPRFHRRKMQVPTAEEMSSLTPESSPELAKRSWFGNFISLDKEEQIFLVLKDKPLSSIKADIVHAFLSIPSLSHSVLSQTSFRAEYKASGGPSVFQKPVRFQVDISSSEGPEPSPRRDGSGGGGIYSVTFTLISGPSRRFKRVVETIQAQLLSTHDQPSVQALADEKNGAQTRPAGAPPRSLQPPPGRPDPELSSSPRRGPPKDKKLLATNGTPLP
To be noted: at 0.1 µM.

Experiment [5] concerns the target T2, Serine/threonine-protein kinase BRSK1 (Homo sapiens). The settings on record: at 1 µM.
Experiment [6] concerns the target T3, Serine/threonine-protein kinase BRSK2 (Homo sapiens) (UniProt Q8IWQ3).
T3 sequence (whole entry): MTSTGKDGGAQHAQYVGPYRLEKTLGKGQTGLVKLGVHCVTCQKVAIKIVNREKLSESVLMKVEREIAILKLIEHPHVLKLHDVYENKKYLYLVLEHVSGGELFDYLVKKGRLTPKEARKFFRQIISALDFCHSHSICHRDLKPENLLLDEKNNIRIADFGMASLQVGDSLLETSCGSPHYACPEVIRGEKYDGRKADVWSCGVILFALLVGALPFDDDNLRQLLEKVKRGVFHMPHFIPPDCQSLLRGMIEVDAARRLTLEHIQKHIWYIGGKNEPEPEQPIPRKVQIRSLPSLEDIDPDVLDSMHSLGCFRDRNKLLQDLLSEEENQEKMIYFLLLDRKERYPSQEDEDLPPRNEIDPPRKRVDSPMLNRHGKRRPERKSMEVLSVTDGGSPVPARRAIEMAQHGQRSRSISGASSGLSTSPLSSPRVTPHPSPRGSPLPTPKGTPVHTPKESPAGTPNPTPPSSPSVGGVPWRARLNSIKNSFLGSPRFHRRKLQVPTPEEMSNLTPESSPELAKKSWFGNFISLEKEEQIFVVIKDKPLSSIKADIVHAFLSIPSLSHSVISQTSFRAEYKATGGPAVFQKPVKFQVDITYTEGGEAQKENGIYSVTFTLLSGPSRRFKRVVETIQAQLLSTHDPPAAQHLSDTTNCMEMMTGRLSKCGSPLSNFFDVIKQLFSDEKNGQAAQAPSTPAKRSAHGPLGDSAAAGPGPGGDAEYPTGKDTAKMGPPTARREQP
To be noted: at 0.1 µM.

The target of experiment [7] is T3, Serine/threonine-protein kinase BRSK2 (Homo sapiens). To be noted: at 1 µM.
Experiment [8] addresses Calcium/calmodulin-dependent protein kinase type 1D (Homo sapiens) (UniProt Q8IU85). To be noted: at 0.1 µM.
Experiment [9] has the same target. The settings on record: at 1 µM.
Experiment [10] deals with Calcium/calmodulin-dependent protein kinase type II subunit alpha (Homo sapiens) (UniProt Q9UQM7). The settings on record: at 0.1 µM.
Sequence of Calcium/calmodulin-dependent protein kinase type II subunit alpha (Homo sapiens) (Q9UQM7 whole entry): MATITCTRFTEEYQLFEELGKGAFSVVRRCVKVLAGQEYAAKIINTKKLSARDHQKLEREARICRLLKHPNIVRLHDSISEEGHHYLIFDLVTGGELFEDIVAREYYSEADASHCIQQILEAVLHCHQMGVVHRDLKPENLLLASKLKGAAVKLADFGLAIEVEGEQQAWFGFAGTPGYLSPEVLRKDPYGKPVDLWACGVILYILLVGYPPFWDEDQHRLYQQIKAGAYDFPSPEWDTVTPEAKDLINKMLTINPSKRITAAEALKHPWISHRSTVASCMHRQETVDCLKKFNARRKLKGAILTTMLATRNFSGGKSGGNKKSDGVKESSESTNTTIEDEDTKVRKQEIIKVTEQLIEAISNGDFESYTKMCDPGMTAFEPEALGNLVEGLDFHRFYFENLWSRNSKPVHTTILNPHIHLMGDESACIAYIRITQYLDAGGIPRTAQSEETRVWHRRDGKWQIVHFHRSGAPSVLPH
Experiment [11] has the same target. The settings on record: at 1 µM.
Experiment [12] has as its target Calcium/calmodulin-dependent protein kinase type II subunit delta (Homo sapiens) (UniProt Q13557). The settings on record: at 0.1 µM.
Experiment [13] shares this target. To be noted: at 1 µM.
Experiment [14] deals with T4, Calcium/calmodulin-dependent protein kinase type IV (Homo sapiens) (UniProt Q16566).
T4 sequence (whole entry): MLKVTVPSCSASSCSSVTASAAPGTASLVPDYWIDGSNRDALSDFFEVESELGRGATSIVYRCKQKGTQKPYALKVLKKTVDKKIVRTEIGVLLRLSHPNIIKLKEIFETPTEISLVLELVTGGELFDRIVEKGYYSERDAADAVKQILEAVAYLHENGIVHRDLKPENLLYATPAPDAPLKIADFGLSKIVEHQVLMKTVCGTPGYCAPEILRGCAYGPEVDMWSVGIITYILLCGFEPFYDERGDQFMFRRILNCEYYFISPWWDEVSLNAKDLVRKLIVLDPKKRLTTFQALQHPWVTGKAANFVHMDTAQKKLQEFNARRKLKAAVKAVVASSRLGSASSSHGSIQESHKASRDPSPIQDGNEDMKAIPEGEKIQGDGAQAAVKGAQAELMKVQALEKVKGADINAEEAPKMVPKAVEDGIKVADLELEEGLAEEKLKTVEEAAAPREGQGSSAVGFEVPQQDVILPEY
To be noted: at 0.1 µM.

The target in experiment [15] is T4, Calcium/calmodulin-dependent protein kinase type IV (Homo sapiens). To be noted: at 1 µM.
Experiment [16] has as its target T5, Serine/threonine-protein kinase Chk1 (Homo sapiens) (UniProt O14757).
T5 sequence (whole entry): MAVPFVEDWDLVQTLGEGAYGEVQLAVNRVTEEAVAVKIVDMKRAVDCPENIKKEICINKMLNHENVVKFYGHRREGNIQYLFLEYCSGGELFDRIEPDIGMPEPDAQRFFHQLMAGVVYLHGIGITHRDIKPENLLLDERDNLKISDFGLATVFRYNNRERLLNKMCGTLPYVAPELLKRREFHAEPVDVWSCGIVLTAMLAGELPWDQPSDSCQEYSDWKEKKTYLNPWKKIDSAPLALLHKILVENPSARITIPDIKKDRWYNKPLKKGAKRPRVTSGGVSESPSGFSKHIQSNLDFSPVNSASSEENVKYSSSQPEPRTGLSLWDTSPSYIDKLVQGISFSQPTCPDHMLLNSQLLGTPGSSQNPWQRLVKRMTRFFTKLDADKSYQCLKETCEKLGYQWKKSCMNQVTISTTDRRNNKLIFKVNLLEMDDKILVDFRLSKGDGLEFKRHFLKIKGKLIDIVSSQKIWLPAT
The settings on record: at 0.1 µM.

Experiment [17] concerns the target T5, Serine/threonine-protein kinase Chk1 (Homo sapiens). The settings on record: at 1 µM.
Experiment [18] has as its target Serine/threonine-protein kinase Chk2 (Homo sapiens) (UniProt O96017). To be noted: at 0.1 µM.
For experiment [19] the target is unchanged. To be noted: at 1 µM.
Experiment [20] deals with Death-associated protein kinase 1 (Homo sapiens) (UniProt P53355). To be noted: at 0.1 µM.
Sequence of Death-associated protein kinase 1 (Homo sapiens) (P53355 whole entry, looked up): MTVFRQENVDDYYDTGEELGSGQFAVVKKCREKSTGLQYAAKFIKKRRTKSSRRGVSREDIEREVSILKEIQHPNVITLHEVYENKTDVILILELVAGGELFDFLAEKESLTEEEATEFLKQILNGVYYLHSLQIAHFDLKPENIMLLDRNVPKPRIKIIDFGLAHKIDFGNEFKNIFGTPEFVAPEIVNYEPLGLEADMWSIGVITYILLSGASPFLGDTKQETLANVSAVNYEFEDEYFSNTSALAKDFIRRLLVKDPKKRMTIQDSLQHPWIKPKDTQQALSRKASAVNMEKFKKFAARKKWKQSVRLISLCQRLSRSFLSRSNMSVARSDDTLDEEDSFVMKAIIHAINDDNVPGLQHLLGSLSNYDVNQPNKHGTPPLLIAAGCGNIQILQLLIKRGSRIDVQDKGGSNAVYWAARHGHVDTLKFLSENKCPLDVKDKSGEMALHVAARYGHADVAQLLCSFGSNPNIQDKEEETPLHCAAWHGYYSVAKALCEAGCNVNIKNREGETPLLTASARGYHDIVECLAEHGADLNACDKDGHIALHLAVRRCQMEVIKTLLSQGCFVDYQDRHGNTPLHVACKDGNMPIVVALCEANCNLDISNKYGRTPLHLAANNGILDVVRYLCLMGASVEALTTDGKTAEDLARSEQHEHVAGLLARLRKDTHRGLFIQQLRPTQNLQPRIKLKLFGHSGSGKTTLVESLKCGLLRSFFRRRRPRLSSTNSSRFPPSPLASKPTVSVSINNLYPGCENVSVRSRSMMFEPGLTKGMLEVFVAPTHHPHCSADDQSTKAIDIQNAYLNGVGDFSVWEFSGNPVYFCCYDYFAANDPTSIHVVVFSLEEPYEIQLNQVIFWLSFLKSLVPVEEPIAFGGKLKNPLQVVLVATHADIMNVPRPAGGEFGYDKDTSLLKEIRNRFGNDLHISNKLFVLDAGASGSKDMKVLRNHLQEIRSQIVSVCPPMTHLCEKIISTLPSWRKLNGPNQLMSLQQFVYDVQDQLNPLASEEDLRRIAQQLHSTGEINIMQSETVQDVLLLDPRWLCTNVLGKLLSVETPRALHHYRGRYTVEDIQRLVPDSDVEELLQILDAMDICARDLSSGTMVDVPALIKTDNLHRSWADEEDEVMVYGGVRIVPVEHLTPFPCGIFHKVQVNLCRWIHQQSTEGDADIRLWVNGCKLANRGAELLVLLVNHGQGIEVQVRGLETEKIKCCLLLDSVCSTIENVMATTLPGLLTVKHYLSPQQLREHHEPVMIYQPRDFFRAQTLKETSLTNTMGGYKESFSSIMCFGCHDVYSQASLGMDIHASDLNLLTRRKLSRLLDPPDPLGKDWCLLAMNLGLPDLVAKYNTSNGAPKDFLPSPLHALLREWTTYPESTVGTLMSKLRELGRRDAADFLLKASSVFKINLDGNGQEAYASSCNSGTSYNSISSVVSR

Sequence of 5'-AMP-activated protein kinase catalytic subunit alpha-2 (Homo sapiens) (P54646 whole entry, looked up): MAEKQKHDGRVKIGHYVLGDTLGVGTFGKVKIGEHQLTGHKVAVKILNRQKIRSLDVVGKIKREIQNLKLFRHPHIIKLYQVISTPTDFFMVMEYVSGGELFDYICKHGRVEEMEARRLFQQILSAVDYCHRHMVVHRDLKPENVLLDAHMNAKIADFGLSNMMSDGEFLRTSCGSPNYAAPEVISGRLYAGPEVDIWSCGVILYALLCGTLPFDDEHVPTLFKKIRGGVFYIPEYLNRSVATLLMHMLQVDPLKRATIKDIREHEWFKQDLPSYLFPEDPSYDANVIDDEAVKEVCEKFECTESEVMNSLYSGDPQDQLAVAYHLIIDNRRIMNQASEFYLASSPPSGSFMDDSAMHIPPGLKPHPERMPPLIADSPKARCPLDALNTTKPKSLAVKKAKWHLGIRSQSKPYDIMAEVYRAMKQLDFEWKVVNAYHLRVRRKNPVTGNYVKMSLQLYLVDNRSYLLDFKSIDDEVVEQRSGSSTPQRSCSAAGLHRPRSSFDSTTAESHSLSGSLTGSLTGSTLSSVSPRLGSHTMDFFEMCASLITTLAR
Sequence of Calcium/calmodulin-dependent protein kinase type 1D (Homo sapiens) (Q8IU85 whole entry, looked up): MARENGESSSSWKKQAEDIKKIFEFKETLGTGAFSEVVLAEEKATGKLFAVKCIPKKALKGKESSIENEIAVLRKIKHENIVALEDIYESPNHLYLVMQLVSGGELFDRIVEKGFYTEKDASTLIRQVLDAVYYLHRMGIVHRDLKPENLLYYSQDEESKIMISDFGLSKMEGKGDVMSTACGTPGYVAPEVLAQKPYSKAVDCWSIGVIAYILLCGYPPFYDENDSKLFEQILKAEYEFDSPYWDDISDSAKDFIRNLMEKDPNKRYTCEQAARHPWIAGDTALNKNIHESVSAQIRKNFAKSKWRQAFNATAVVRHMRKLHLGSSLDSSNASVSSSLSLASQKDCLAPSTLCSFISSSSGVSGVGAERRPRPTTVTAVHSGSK
Sequence of Calcium/calmodulin-dependent protein kinase type II subunit delta (Homo sapiens) (Q13557 whole entry): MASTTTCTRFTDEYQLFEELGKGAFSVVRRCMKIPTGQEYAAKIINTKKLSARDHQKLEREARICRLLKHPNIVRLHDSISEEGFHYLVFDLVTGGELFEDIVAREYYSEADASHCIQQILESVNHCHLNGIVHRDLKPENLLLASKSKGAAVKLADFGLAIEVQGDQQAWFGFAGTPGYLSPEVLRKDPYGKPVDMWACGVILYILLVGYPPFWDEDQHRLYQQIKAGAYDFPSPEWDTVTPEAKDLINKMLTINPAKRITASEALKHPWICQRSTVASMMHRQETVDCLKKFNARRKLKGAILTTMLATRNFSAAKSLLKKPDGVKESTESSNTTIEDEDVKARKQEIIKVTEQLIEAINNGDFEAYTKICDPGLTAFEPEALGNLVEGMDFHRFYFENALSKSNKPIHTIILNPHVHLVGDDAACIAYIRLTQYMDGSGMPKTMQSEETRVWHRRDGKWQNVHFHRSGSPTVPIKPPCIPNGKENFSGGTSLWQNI
Sequence of Serine/threonine-protein kinase Chk2 (Homo sapiens) (O96017 whole entry): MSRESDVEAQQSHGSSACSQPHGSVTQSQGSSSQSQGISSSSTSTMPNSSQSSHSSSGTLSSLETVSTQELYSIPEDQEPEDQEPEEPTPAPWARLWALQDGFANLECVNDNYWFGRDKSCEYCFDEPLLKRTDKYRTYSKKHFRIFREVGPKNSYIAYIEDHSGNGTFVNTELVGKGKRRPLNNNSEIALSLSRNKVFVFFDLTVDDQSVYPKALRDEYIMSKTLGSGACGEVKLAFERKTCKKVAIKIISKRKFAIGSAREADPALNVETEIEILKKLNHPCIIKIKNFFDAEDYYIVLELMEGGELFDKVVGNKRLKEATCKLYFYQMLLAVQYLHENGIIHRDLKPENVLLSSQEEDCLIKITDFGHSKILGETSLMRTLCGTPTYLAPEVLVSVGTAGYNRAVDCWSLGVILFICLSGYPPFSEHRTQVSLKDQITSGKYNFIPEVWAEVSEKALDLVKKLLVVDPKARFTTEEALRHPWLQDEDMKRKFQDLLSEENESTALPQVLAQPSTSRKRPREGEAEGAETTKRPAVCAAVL

For `COc1ccc(-c2coc3ncnc(N)c23)cc1`, the inhibition in [1] was 5.94%; in [2] it was 3.47%; in [3], 1.24%; in experiment [4], 3.33%; in [5], 4.41%; in experiment [6], 2.46%. Moreover, the inhibition came out at 4.44% in [7]; 1.1% in [8]; 2.41% in experiment [9]; 3.92% in experiment [10]; 3.94% in [11]; 3.92% in experiment [12]. Also, the inhibition in experiment [13] was found to be 5.31%; in experiment [14], 1.63%; in experiment [15] it was 1.94%; in experiment [16], 9.42%; in experiment [17], 12.4%; in experiment [18], 7.79%. The inhibition was 8.17% in experiment [19] and 10.8% in experiment [20].

As to `O=C1NC(=O)C(c2cccc(Cl)c2)=C1Nc1ccc(O)c(Cl)c1`, the inhibition in experiment [1] was determined as 11%; in experiment [2] it was 8.01%; in [3] it was 48.3%; in experiment [4], 2.57%; in experiment [5], 12.9%; in [6] it was 2.05%. Moreover, the inhibition amounted to 19% in experiment [7]; 1.1% in experiment [8]; 5.88% in experiment [9]; 3.72% in experiment [10]; 6.43% in experiment [11]; 3.12% in experiment [12]. The inhibition in [13] stood at 12%; in [14], 1.98%; in experiment [15] it was 4.94%; in experiment [16], 1.7%; in experiment [17], 4.63%; in [18], 0.16%. The figures for the inhibition in [19] and in [20] were 2.07% and 1.29%, respectively.

With `CC(=O)Nc1cccc(C#Cc2cncnc2Nc2ccc(OCc3cccc(F)c3)c(Cl)c2)n1`, the inhibition in experiment [1] is -0.66%; in experiment [2] it was 2.57%; in [3] it was 1.97%; in experiment [4], -1.43%; in experiment [5], 5.34%; in experiment [6], 1.19%. In addition, the inhibition in [7] is 5.79%; in experiment [8] it was 0.41%; in experiment [9], 0.25%; in experiment [10] it was 0.69%; in experiment [11] it was 1.27%; in experiment [12], -0.74%. For the same compound, the inhibition in experiment [13] was -2.74%; in experiment [14], -4.11%; in [15], -7.03%; in [16], 7.14%; in experiment [17] it was 5.32%; in experiment [18], 3.3%. Also, the inhibition was determined as 4.37% in experiment [19] and 7.49% in experiment [20].
